As a reminder, the inhibition is the drop in the measured response relative to a control, in per cent.

We go through 94 compounds from PubChem BioAssay AID1159606 (Sanford-Burnham Center for Chemical Genomics, 2016).

SMILES strings stand for the structures. Among all 360,000 compounds or so, about 7,300 (2%) were called active. The full list was thinned out, with actives kept by preference. Values without a mark were called inactive. No stated cut-off is given here; in the data, active means inhibition above about 50%; inactive means the rest.

The assay in a line: blockers of TWEAK-induced Fn14 reporter activity – luciferase reporter cells, uHTS, primary screen (AID 1159606). The settings on record: TWEAK-stimulated Fn14 reporter cells, luciferase luminescence, 8 h; at 10 µM; stronger effect = higher value. (In a reporter assay the amount or activity of a reporter protein is the signal.)
On to `O=c1[nH]c(/C=C/c2cccc(Br)c2)nc2ccccc12`, for which the inhibition is -14.4%.

Take `CCCCN(CC)C(=O)c1ccccc1Oc1ccccc1`: the inhibition is 11.6%.

Consider `Cc1ccc(N(Cc2cc(=O)[nH]c3ccccc23)C(=O)CCl)cc1`, for which the inhibition is 52.1% (active).

For the compound `COc1ccc(NC(=O)CN(C)C(=O)CNC(=O)C2CCCCC2)cc1`, the inhibition is -2.69%.

For the compound `CC1(C)Oc2ccc3ccc(=O)oc3c2/C(=C/NCCO)C1=O`, the inhibition is 4.08%.

Turning to `COc1ccc(CCNC(=O)C2CCCN(Cc3nc(-c4cccc(Cl)c4)oc3C)C2)cc1OC` (centres undefined), the inhibition is 25.8%.

Consider `CC(C)(C)OC(=O)N/N=C/c1ccc(C(=O)O)cc1`, for which the inhibition is -4.99%.

Consider `CCOc1ccc(N/C=C/C(=O)c2ccccc2)cc1`, for which the inhibition is 70.8% (active).

As to `COc1cc(C(=O)Nn2c(O)c(C3=c4ccccc4=NC3=O)sc2=S)ccc1O`, the inhibition was 4.56%.

Regarding `O=C(NN=Cc1ccc2c(c1)CCC2)c1ccccc1O`, the inhibition is -39.1%.

With `O=[N+]([O-])c1ccc(S(=O)(=O)Nc2cccc(-c3ccc(N4CCCC4)nn3)c2)cc1`, the inhibition was -10.7%.

Turning to `Cc1ccc(Nc2nc(CSc3nnc(-c4ccncc4)n3-c3ccccc3C)cs2)cc1`, the inhibition is 74.3% (active).

`CCCc1nc(NCc2ccc3c(c2)OCO3)c2nnn(Cc3ccccc3Cl)c2n1`: the inhibition was -10.6%.

`O=C(OC1CCOC1=O)c1cccc(S(=O)(=O)Nc2ccc(F)cc2)c1` (centres undefined): the inhibition is 2.12%.

On to `COc1ccc2nc(-c3ccccn3)ccc2c1`, for which the inhibition was 61.3% (active).

For `CC(C)(C)c1ccc(Cn2nnc3c(=O)[nH]c(C4CCCN(C(=O)c5ccco5)C4)nc32)cc1` (centres undefined), the inhibition was 25.6%.

Regarding `C/C(=N/NC(=O)c1ccncc1)c1ccc2c(c1)OCO2`, the inhibition is 11.5%.

Take `CSc1ncnc2c1ncn2CCCNCC1CCCCC1`: the inhibition is -1.18%.

Consider `OC(c1ccccc1)(c1ccccc1)C1CCN(CCCOc2ccccc2)CC1`, for which the inhibition is 1.25%.

Turning to `O=C(c1ccco1)N1CCN(C(=O)C2CCCN(S(=O)(=O)c3cccc4nsnc34)C2)CC1` (centres undefined), the inhibition is 62.4% (active).

With `O=C(COC(=O)CCc1nc2ccccc2c(=O)[nH]1)Nc1ccc(N2CCOCC2)cc1`, the inhibition was -0.73%.

As for `COc1cncc(-c2cnc3sc(NCCc4ccccn4)nn23)c1`, the inhibition is 64.8% (active).

For the compound `FC(F)(F)c1ccc2nnc(-c3c(Cl)cccc3Cl)n2c1`, the inhibition is 0.93%.

`O=C(NC(=S)Nc1ccccc1C(=O)O)c1ccc(-c2ccc(Br)cc2)o1`: the inhibition is 47.2%.

In the case of `O=C(Nc1cc(S(=O)(=O)N2CCOCC2)ccc1N1CCOCC1)c1c(F)cccc1Cl`, the inhibition is -8.44%.

`CC1(C)C2CC[C@]3(C)C(CC=C4[C@@H]5C[C@@](C)(CO)CC[C@]5(C(=O)O)CC[C@]43C)[C@@]2(C)CC[C@@H]1O` (some centres undefined): the inhibition was -12.1%.

Consider `Cc1cc(-c2n[nH]c(=S)n2-c2ccc(C)c(C)c2)no1`, for which the inhibition is 4.62%.

With `Cc1ccc(-c2nc3c(Cl)cc(C(F)(F)F)cn3c2Cc2cccc(Cl)c2)cc1`, the inhibition was 25.6%.

Take `COc1ccc(C(=O)Nc2nc(-c3ccc(S(=O)(=O)N4CCOCC4)cc3)cs2)cc1`: the inhibition is 93.7% (active).

Take `CC1(C)Oc2ccc3ccc(=O)oc3c2/C(=N/O)C1=O`: the inhibition is 3.76%.

Turning to `O=C(Nc1ccc(Cl)cc1)/C(=C1\CCCN1)[N+](=O)[O-]`, the inhibition was -36.6%.

For the compound `COc1ccc(C2=Nc3cc(C)ccc3OC2)cc1`, the inhibition was 27.9%.

For the compound `COc1cccc2sc(Nc3nc(C)c(C(C)=O)s3)nc12`, the inhibition was 94.3% (active).

In the case of `C=CCNc1nc(N)c(C(=C(C#N)C#N)c2ccccc2)s1`, the inhibition was 17.7%.

Take `O=C(Nc1cccc(NC(=O)c2ccccc2[N+](=O)[O-])c1)c1ccccc1Cl`: the inhibition is -3.52%.

In the case of `CC(OC(=O)CNC(=O)c1ccc(Cl)c([N+](=O)[O-])c1)C(=O)NCc1ccco1` (centres undefined), the inhibition is -16.1%.

Consider `CC(C)CN(C(=O)c1cccc(S(=O)(=O)N2CCCCC2)c1)C1CCS(=O)(=O)C1` (centres undefined), for which the inhibition was -4.27%.

Regarding `Cc1cc(C(C)(C)C)cc(C)c1N`, the inhibition is -8.01%.

Take `CCN(C(=O)CSc1nnc2ccccn12)C1CCS(=O)(=O)C1` (centres undefined): the inhibition is 7.23%.

Take `CCOC(=O)C(=Cc1ccccc1)C(=O)c1ccccc1`: the inhibition was 98.4% (active).

On to `Cc1ccc(NS(=O)(=O)c2cc3c(cc2Br)NC(=O)CO3)cc1C`, for which the inhibition was 19.6%.

In the case of `Cc1c(NC(=O)c2coc(=O)c(Br)c2)c(=O)n(-c2ccccc2)n1C`, the inhibition was 65.9% (active).

Consider `CC(C)(C)c1nc2ccccc2c(=O)n1N1C(=O)c2ccccc2C1=O`, for which the inhibition is 20.8%.

Regarding `CC(=O)c1sc(N/N=C/c2ccc(C(C)C)cc2)nc1C`, the inhibition was -16.6%.

With `Cc1ccc(-n2c(SCC(=O)N3c4ccccc4Sc4ccccc43)nnc2-c2ccncc2)cc1`, the inhibition is 20.4%.

With `CCN(CCCNC(=O)CCn1c(=O)[nH]c2ccsc2c1=O)c1ccccc1`, the inhibition is -1.46%.

As for `CCS(=O)(=O)c1ccc2c(c1)N(S(=O)(=O)c1ccccc1)CC(C(=O)O)O2` (centres undefined), the inhibition is -19.1%.

Regarding `CCN(CC)C(=O)c1nc[nH]c1C(=O)N(C)Cc1ccccc1`, the inhibition is 6.48%.

Take `O=C(Nn1cnc2ccccc2c1=O)c1ccc(F)cc1Cl`: the inhibition is -23.3%.

For the compound `O=C(c1ccc2c(c1)N(Cc1ccc(F)cc1)C(=O)CS2)N1CCOCC1`, the inhibition is -16.2%.

In the case of `COCc1cc(=O)[nH]c2cc(NC(=O)C(F)(F)F)c(C)cc12`, the inhibition was 6.5%.

In the case of `CC(=O)N1Cc2cc(C(=O)NCc3cccc(F)c3)nc(-c3cccc(C4=CCCCC4)c3)c2[C@H]1CCO`, the inhibition was 24.6%.

Take `CC(C)C(NC(=O)C1CCC(C(C)(C)C)CC1)C(=O)NCCCN1CCCCC1` (centres undefined): the inhibition is -11.2%.

Take `CC1CCCC(C)N1/N=C/c1ccccc1OC(F)F` (centres undefined): the inhibition is -5.12%.

Take `CCC(C)Cn1c(O)cc2nn(-c3nc4ccccc4s3)c(=O)c-2c1C` (centres undefined): the inhibition was 61.6% (active).

`COc1ccc(/C=C2/SC(=O)N(CCCCCC(=O)Nc3ccccc3C(=O)O)C2=S)cc1`: the inhibition is 40.8%.

`CCN1CCC2(CC1)N=C(c1ccc(F)cc1)C(=S)N2C(=O)c1ccc(C)cc1`: the inhibition was 42.7%.

For `CC(C)Oc1ccc(Cc2n[nH]c(=S)n2Cc2ccccc2)cc1Cl`, the inhibition was 92.2% (active).

For `COc1ccc(CN(Cc2ccco2)S(=O)(=O)c2ccc(S(=O)(=O)N3CCCC3)cc2)cc1`, the inhibition is -30.2%.

Turning to `CCCC(CCC(=O)OC)(C(=O)OCC)c1csc(N)n1` (centres undefined), the inhibition was -16.1%.

Take `Cc1ccc(Cl)cc1N1CCN(C(=O)c2cccc3c(=O)c(C)c(-c4ccccc4)oc23)CC1`: the inhibition was 40.6%.

`COc1cccc(C2c3[nH]c4ccccc4c3CCN2Cc2cccc(C)n2)c1` (centres undefined): the inhibition was 1.39%.

Take `Cc1ccc(NC(=O)COC(=O)CN2CCSC2=O)cc1F`: the inhibition was 1.95%.

For the compound `Clc1ccc(-c2cc(-c3ccccn3)on2)c(Cl)c1`, the inhibition was 83.2% (active).

As for `CCOc1ccc(S(=O)(=O)Nc2cccc(C(=O)NCC3(N4CCCCC4)CCCCC3)c2)cc1`, the inhibition was -1.13%.

Regarding `Cc1ccc(OCC(=O)Nc2ccc(NC(=O)c3cccs3)cc2)c(C)c1`, the inhibition is -68.7%.

For `OC[C@@H]1CN(Cc2cccs2)C[C@H](n2cnc3c(NC4CCCC4)ncnc32)O1`, the inhibition was 3.36%.

Regarding `Cc1cc(C)cc(C(=O)OCC(=O)NCCNC(=O)COC(=O)c2cc(C)cc(C)c2)c1`, the inhibition is -2.52%.

As to `CC(C)Oc1ccc(CCc2n[nH]c(=S)n2Cc2ccccc2)cc1`, the inhibition is -6.3%.

Take `O=C(CNC(=O)OCc1ccccc1)Oc1cc2oc(=O)cc(-c3ccccc3)c2cc1Cl`: the inhibition was 66.8% (active).

As for `O=C(c1c(Cl)cccc1Cl)N1CCN(c2cccc3[nH]ccc23)CC1`, the inhibition is -30.3%.

As for `Cc1cc(C)n2c(NCc3ccccc3)c(CC(C)C)nc2n1`, the inhibition was -7.32%.

As for `CSc1nnc(NC(=O)c2nc(S(=O)(=O)Cc3ccc(C)cc3)ncc2Cl)s1`, the inhibition was 92% (active).

As for `O=C(NC1CC1)c1cccc(Br)c1`, the inhibition is 84.3% (active).

Consider `OC[C@@H]1CN(Cc2ccncc2)C[C@H](n2cnc3c(N4CCN(c5ccccc5)CC4)ncnc32)O1`, for which the inhibition was 29.9%.

As to `O=C(O)c1cc(S(=O)(=O)N(Cc2ccccc2)c2cccc(C(F)(F)F)c2)ccc1Cl`, the inhibition was 9.03%.

As for `Cc1ccc(-n2c(SCC(=O)NCc3ccc4c(c3)OCO4)nnc2-c2cccnc2)c(C)c1`, the inhibition is -9.21%.

For `CNC(=O)c1c(NC(NC(=O)c2ccco2)C(=O)c2ccc(Cl)cc2)sc2c1CCCC2` (centres undefined), the inhibition was -9.64%.

In the case of `CCOC(=O)c1sc2nc(C)nc(Nc3ccc(OC)c(OC)c3)c2c1C`, the inhibition is 10.5%.

With `Cc1ccc(C(=O)NCC(=O)OCc2nnc(-c3ccccc3)o2)cc1`, the inhibition is 9.26%.

Turning to `C[C@H](NC(=O)[C@@H]1CCCN1C(=O)[C@@H]1CCCN1C(=O)c1ccccc1)c1ccccc1`, the inhibition is -2.63%.

As to `Cc1cc(C)nc(S/C=C/C(=O)c2ccccc2)n1`, the inhibition was 93.2% (active).

Regarding `COC(=O)c1sc(NC(=O)c2ccc(OC)cc2OC)nc1C`, the inhibition is 69% (active).

As to `O=c1c2c(ncn1Cc1ccccc1)nc1n2CCC1`, the inhibition was -3.28%.

Turning to `O=C(CC[C@H]1O[C@@H](n2ccc(=O)[nH]c2=O)[C@H](O)[C@@H]1O)N[C@H](Cc1ccccc1)C(=O)NCc1ccco1`, the inhibition is 10.1%.

For `CCOc1ncccc1C(=O)Nc1ccc2c(c1)OCCO2`, the inhibition is 68.7% (active).

For the compound `CCN(CC)CCN(C)C(c1ccnc2ccccc12)c1nnnn1-c1ccc2c(c1)OCCO2` (centres undefined), the inhibition was 29.9%.

As for `O=S1(=O)C[C@@H](N2CCN(CCO)CC2)[C@H](COCc2ccccc2)N1`, the inhibition is 7.64%.

With `Cc1ccc(NC(=O)Nc2ccc3oc(C)nc3c2)cc1`, the inhibition was -4.94%.

Consider `Cc1cc(C)cc(NC(=O)N2CCCCCCC2)c1`, for which the inhibition was -11.9%.

In the case of `CCOC(=O)N1CCN(C(=O)C[C@@H]2C[C@@]3(C(=O)OC)CCCCC=C3N(CCC3=CCCCC3)C2=O)CC1`, the inhibition is -5.06%.

Consider `COc1cccc(CN(C)CC2CCCN(CCc3ccc(Cl)cc3)C2)c1OC` (centres undefined), for which the inhibition is -2.09%.

As for `C=CCC[C@H](CCCCC)OC(=O)/C=C/[C@H](O)[C@@H](O)C[C@@H](O)CC=C`, the inhibition was 2.69%.

`COc1ccc([C@H]2CC(=O)C[C@@H](CCn3cc(CC4CCCC4)nn3)O2)cc1`: the inhibition is 7.34%.
